Sampled rows, rich in hits. Any-hit rate of the full collection: about 2.9%.
GDH-TPI inh: counter-screen for M. tuberculosis FBA inhibitors: GDH-TPI coupled enzymes; GDH-TPI coupled enzyme counterscreen, NADH absorbance; inhibition, % at 4.8 µM; 360,000 tested, 1.2% active; AID 588335; in the data active means inhibition above about 30%;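 further: 0% = DMSO wells and 100% = wells lacking the enzyme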
Mtb hypoxia rep: reduces hypoxia-regulated biosensor signal in M. tuberculosis | fluorescence inhibition, % (no concentration beside the values) | M. tuberculosis hypoxia-regulated fluorescent reporter, fluorescence | AID 1159583 | 300,000 tested, 0.1% active; in the data active means fluorescence inhibition mostly above about 23%, no sharp cut-off; inactive means mostly below about 17%
Mtb BioA inh: inhibitors of Mycobacterium tuberculosis BioA enzyme | purified M. tuberculosis BioA enzyme, plate reader | inhibition, % at 9.99 µM | 360,000 tested, 0.096% active; in the data active means inhibition above about 40%
FadD28 binding: inhibitors of Mycobacterium tuberculosis FadD28 bisubstrate binding; FadD28 bisubstrate probe binding, fluorescence polarization; inhibition, % at 12.5 µM; 360,000 tested, 0.22% active; in the data active means inhibition above about 8.5%, passing the limit was not always enough
FBA Mtb inh: Mtb fructose-bisphosphate aldolase inhibition; P9WQA3; purified M. tuberculosis FBA, fluorescence read-out; inhibition, % at 1 µM; 360,000 tested, 2.3% active; AID 588726; in the data active means inhibition above about 27%;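 further: 0% = vehicle and 100% = reference inhibitor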
Target sequence (P9WQA3 whole entry, looked up): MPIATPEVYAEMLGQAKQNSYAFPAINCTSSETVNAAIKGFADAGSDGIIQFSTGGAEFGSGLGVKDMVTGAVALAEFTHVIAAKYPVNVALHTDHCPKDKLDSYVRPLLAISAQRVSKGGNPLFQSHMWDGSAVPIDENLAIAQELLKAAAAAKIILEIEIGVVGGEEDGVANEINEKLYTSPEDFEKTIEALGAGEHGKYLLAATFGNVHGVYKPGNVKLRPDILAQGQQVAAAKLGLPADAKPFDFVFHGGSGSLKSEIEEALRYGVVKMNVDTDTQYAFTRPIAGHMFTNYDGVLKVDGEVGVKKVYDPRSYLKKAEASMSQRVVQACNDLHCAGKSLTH
An asterisk follows results filed as active.

How did Nc1c(S(=O)(=O)c2ccccc2)c2nc3ccccc3nc2n1C1CC1 do in these assays?
GDH-TPI inh: 3; Mtb hypoxia rep: 12; FadD28 binding: -3; FBA Mtb inh: 18

Results for Cc1c(C=N)c(O)n(C)c(=O)c1C#N ?
GDH-TPI inh: 32*; Mtb hypoxia rep: -10; Mtb BioA inh: 1; FadD28 binding: -3; FBA Mtb inh: 0

How did CC(=O)Nc1ccc(/C(C)=N/NC(=O)c2ccc(COc3ccccc3Cl)o2)cc1 do in these assays?
GDH-TPI inh: 31*; Mtb BioA inh: -2; FadD28 binding: -2; FBA Mtb inh: 3

How did N#C/C(N=Nc1ccccc1O)=N\Nc1ccccc1O do in these assays?
GDH-TPI inh: 13; Mtb BioA inh: -1; FadD28 binding: 9.4*; FBA Mtb inh: -1

What do the screens show for `CC(=O)c1ccc(N2CCN(S(=O)(=O)c3ccc4c(c3)C(Cl)(Cl)C(=O)N4)CC2)cc1`?
GDH-TPI inh: 32*; Mtb BioA inh: 8; FadD28 binding: -2; FBA Mtb inh: 0

How did C[C@@H]1CN([C@H](C)CO)C(=O)CCCn2cc(nn2)CO[C@@H]1CN(C)CC1CCCC1 do in these assays?
Mtb BioA inh: -1

How did Cc1c(OCC(=O)N2CCC(C(=O)O)CC2)ccc2c1oc(=O)c1ccccc12 do in these assays?
GDH-TPI inh: 11; Mtb BioA inh: 4; FadD28 binding: -6; FBA Mtb inh: 142*

How did C[C@H]1CN([C@@H](C)CO)C(=O)c2cc(NC(=O)Cc3ccccc3)ccc2O[C@H]1CN(C)C do in these assays?
Mtb BioA inh: 5

How did COc1ccc(C(=O)Nc2ccc(N3CCOCC3)cc2)cc1S(=O)(=O)N1CCOCC1 do in these assays?
GDH-TPI inh: -1; Mtb hypoxia rep: -10; Mtb BioA inh: -4; FadD28 binding: 0; FBA Mtb inh: 5

Results for COc1ccc(CN2C(=O)NC(=O)/C(=C/c3ccc([N+](=O)[O-])s3)C2=O)cc1 ?
GDH-TPI inh: 31*; Mtb BioA inh: 8; FadD28 binding: 33*; FBA Mtb inh: -6

How did O=C(Nc1ccc(C(=O)O)cc1)/C(=C\C=C\c1ccccc1)NC(=O)c1ccc(Br)cc1 do in these assays?
GDH-TPI inh: 31*; Mtb hypoxia rep: -23; Mtb BioA inh: 0; FadD28 binding: -5; FBA Mtb inh: -1

How did CCc1nn(CC(=O)NCCN2CCOCC2)c(=O)c2cc3c(OC)cccc3n12 do in these assays?
GDH-TPI inh: 14; Mtb hypoxia rep: 11; Mtb BioA inh: 0; FadD28 binding: -1; FBA Mtb inh: active

What do the screens show for `COc1ccc(OCC(O)CN2CCC(CN3C(=O)c4cccc5cccc(c45)C3=O)CC2)cc1` (stereo not given)?
GDH-TPI inh: 45*; Mtb hypoxia rep: 8; FadD28 binding: -5; FBA Mtb inh: 23

What do the screens show for `S=c1nc(-c2ccccc2)n(-c2ccccc2)[nH]1`?
GDH-TPI inh: -6; Mtb hypoxia rep: 8; Mtb BioA inh: 0; FadD28 binding: -5; FBA Mtb inh: 5

Results for COc1ccc(CCNc2oc(-c3ccc(OC)c(OC)c3)nc2C#N)cc1 ?
GDH-TPI inh: 36*; Mtb hypoxia rep: 16; Mtb BioA inh: 2; FadD28 binding: 12*; FBA Mtb inh: active

How did CO[C@H]1CN(C)C(=O)c2cc(NS(=O)(=O)c3ccc(Cl)cc3)ccc2OC[C@@H](C)NC[C@@H]1C do in these assays?
Mtb BioA inh: -2

How did CS(=O)(=O)Nc1ccc2c(c1)[C@@H]1C[C@@H](CC(=O)NCc3cccnc3)O[C@@H](CO)[C@@H]1O2 do in these assays?
Mtb BioA inh: 1

Results for CC12CN3CC(C)(CN(C1)C3c1ccc(Cl)cc1Cl)C2O (stereo not given) ?
GDH-TPI inh: -2; Mtb hypoxia rep: 2; FadD28 binding: -3; FBA Mtb inh: -1

How did O=C1NC(=Nc2ccccc2Cl)S/C1=C\c1cccc([N+](=O)[O-])c1O do in these assays?
GDH-TPI inh: 36*; Mtb BioA inh: 5; FadD28 binding: 21*; FBA Mtb inh: -10

Results for COc1cccc(S(=O)(=O)Nc2ccc3c(c2)[C@@H]2C[C@@H](CC(=O)NCc4cccc(F)c4)O[C@H](CO)[C@@H]2O3)c1 ?
Mtb BioA inh: 1

Results for CO[C@H]1CN(C)C(=O)c2ccc(NS(=O)(=O)c3ccccc3)cc2OC[C@H](C)N(Cc2ccccn2)C[C@@H]1C ?
Mtb BioA inh: -2

What do the screens show for `CCCNC(=O)N(C)C[C@@H]1Oc2ncc(-c3cccc(C#N)c3)cc2C(=O)N([C@H](C)CO)C[C@H]1C`?
Mtb BioA inh: 2

What do the screens show for `COc1cc(Cn2c3ccc(NC(=O)CC(C)(C)C)cc3c(=O)n2C)ccc1F`?
GDH-TPI inh: 18; Mtb BioA inh: 0; FadD28 binding: -2; FBA Mtb inh: 178*

How did CCOC(=O)CSC1=Nc2ccccc2C2=NC(CC(=O)NCc3cccs3)C(=O)N12 (stereo not given) do in these assays?
GDH-TPI inh: 9; Mtb hypoxia rep: 6; Mtb BioA inh: 1; FadD28 binding: 1; FBA Mtb inh: 5

Results for C[C@H]1CN([C@@H](C)CO)C(=O)c2cc(-c3cncnc3)cnc2O[C@H]1CN(C)Cc1ccccc1 ?
Mtb BioA inh: 0

Results for COc1ccc(S(=O)(=O)Nc2cccc3c2O[C@@H](CN(C)C(=O)Nc2c(C)noc2C)[C@@H](C)CN([C@H](C)CO)C3=O)cc1 ?
Mtb BioA inh: -1

What do the screens show for `Cc1ccc(-c2[nH]c(-c3ccc(C(=O)O)cc3)nc2-c2ccccc2)cc1`?
GDH-TPI inh: 17; FadD28 binding: inconclusive; FBA Mtb inh: active

What do the screens show for `Cc1ccc(S(=O)(=O)c2c(N)n(Cc3ccco3)c3nc4ccccc4nc23)cc1C`?
GDH-TPI inh: 40*; Mtb hypoxia rep: -10; Mtb BioA inh: 0; FadD28 binding: -7; FBA Mtb inh: 91*

How did CCOc1ccc(/C=C/C(=O)N(CC)CC(=O)Nc2ccc3c(c2)OCCO3)cc1OC do in these assays?
GDH-TPI inh: 7; Mtb hypoxia rep: 9; Mtb BioA inh: 0; FadD28 binding: -4; FBA Mtb inh: 5

What do the screens show for `CCOc1c2ccc(C(=O)NCc3ccc(OC(F)(F)F)cc3)cc2nn1CC`?
GDH-TPI inh: 4; Mtb hypoxia rep: 0; Mtb BioA inh: 4; FadD28 binding: -3; FBA Mtb inh: 24

What do the screens show for `CC=Cc1ccc2n(c1=O)C[C@@H]1[C@@H](CO)[C@H](C(=O)NCC(F)(F)F)[C@H]2N1C(=O)CC` (mixture of isomers)?
Mtb BioA inh: -2

What do the screens show for `Cn1c(=O)c2cc(NC(=O)CCc3ccccc3)ccc2n1-c1ccccc1F`?
GDH-TPI inh: 13; Mtb BioA inh: -1; FadD28 binding: -1; FBA Mtb inh: 114*

Results for O=C1CCC/C(=N/NC(=O)c2sc3ccccc3c2Cl)C1 ?
GDH-TPI inh: 55*; FadD28 binding: 1; FBA Mtb inh: 1

How did COc1ccccc1-c1ccc([C@@H]2[C@H]3CN(S(=O)(=O)c4cn(C)cn4)CCCCN3[C@H]2CO)cc1 do in these assays?
Mtb BioA inh: -1

Results for Cc1oc(-c2ccccc2Cl)nc1CSCC(=O)NC1CCCC1 ?
GDH-TPI inh: -7; Mtb hypoxia rep: 10; FadD28 binding: -3; FBA Mtb inh: 1

Results for Cc1cc(C)[n+](-c2ccc(C(C)C)cc2)c2[nH]c(=O)[nH]c(=O)c12 ?
GDH-TPI inh: 11; Mtb hypoxia rep: -4; Mtb BioA inh: 1; FadD28 binding: -4; FBA Mtb inh: active

Screens: PubChem, several laboratories
